Screening results deposited in PubChem by National Center for Advancing Translational Sciences (NCATS).
Most compounds without a hit are left out; they make up all but 9.3% or so of the library.
HCMV inh: inhibitors of human cytomegalovirus | HFF cells, HCMV-luciferase reporter, 72 h; stronger effect = lower value | activity change, negative = inhibition, % at 57.5 µM | hit rate 4.5% among 410,000 | AID 1259415; in the data active means activity change below about -60%; inconclusive means no clear call, values can overlap the other calls; inactive means above about -39%
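Luciferase read-out from HCMV-luciferase-infected HFFs (MOI 1 PFU/cell) 72 h post infection at 37C; compounds added after 16 h cell attachment; activity normalized between buffer-only basal and Salinomycin (10uM) inhibitor controls.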
Sm TGR block: S. mansoni TGR enzyme inhibition. purified TGR, DTNB reduction, TNB absorbance 405 nm. Potency, µM (series often up to 114 µM), hits mostly inhibitors. hit rate 3% among 360,000; further: nearly all actives have a fitted effect of over 60% in size
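Kinetic colorimetric format: TGR-catalysed, NADPH-driven DTNB reduction monitored via TNB absorbance. Enzyme dispensed at 20 nM; compound exposure 15 min at room temperature before reaction start.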
FMDV inh: foot and mouth disease virus antiviral activity | AID 1159524 | hit rate 1.2% among 410,000 | FMDV antiviral cell-based qHTS | Potency, µM (top dose mostly 57.9 µM), most hits filed as inhibitors; calls by dose curve; tested in HEK293T cells; further: read-out not given here; nearly all actives have a fitted effect of over 45% in size
Vaccinia Venus: inhibitors of vaccinia virus (Venus reporter); Vaccinia virus Venus reporter expression, fluorescence; Potency, µM (titrated, usually from 36.5 µM), usual class: inhibitors; hit rate 0.46% among 330,000; AID 720580; calls by dose curve; tested in A549 cells; further: nearly all actives have a fitted effect of over 30% in size
Vaccinia mCherry: inhibitors of vaccinia virus infection (mCherry reporter signal); hit rate 0.63% among 310,000; Potency, µM (highest dose often 36.5 µM), actives largely listed as inhibitors; Vaccinia virus mCherry reporter infection, fluorescence; AID 720579; calls by dose curve; tested in A549 cells; further: nearly all actives have a fitted effect of over 35% in size
HCV inhibitor: blocks hepatitis C virus; AID 651820; hit rate 3.4% among 340,000; Huh7.5.1 HCVcc-Cre infection, luciferase reporter, 44 h; Potency, µM (highest dose often 41.8 µM), usual class: inhibitors
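Reporter virus HCVcc-Cre (~0.5 moi) infects cells exposed to compound; seeding density 1,000 cells/well with 4 h settling beforehand. Luminescence, 15 sec read, taken 44 h post-infection following a 15 min RT substrate incubation.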
Numbers stand for hits; – = inactive; ? = inconclusive; · = not tested or not shown; [ ] = dose if it differs, or a comment. Unless noted, the call rests on the fitted dose curve; in most records, active means well fitted curve in the direction sought with a large enough effect; inconclusive means small, poorly fitted or top-dose-only effect, or another doubt; inactive means no such curve, though single readings can be large; an effect the other way counts as inactive or inconclusive.

SMILES | HCMV inh | Sm TGR block | FMDV inh | Vaccinia Venus | Vaccinia mCherry | HCV inhibitor
O=C(NCCCN1CCOCC1)c1ccc(-n2nc(C(F)(F)F)cc2-c2cccs2)cc1 | -67.2 | – | ? | ? | ? | ?
O=C(/C=C/c1ccco1)N1CCN(c2ncccn2)CC1 | – | 20µM | – | – | – | –
CC(C)n1c(-c2ccc(C(C)(C)C)cc2)n[nH]c1=S | -72.1 | – | ? | · | · | ?
O=C(C1CCN(S(=O)(=O)N2CCOCC2)CC1)N1CCc2ccccc21 | – | – | – | – | · | –
CCCN(CCC)CCCNC(=O)c1cc2c(=O)n(CC)c3ccccc3c2s1 | – | – | – | – | – | 7.94µM
CCOc1cc(C(c2c(O)nc(SC)[nH]c2=O)c2c(O)nc(SC)[nH]c2=O)ccc1O | – | · | – | – | – | –
Cc1ccc(S(=O)(=O)N(C)C)cc1NC(=O)CN1C(=O)NC2(CCCCCC2)C1=O | – | – | – | – | – | –
COc1ccc(-c2nc(CN3CCN(Cc4ccccc4)CC3)c(C)o2)cc1 | – | – | – | · | · | –
C[C@H](CO)N1C[C@H](C)[C@H](CN(C)C(=O)Cc2ccncc2)Oc2ncc(Br)cc2C1=O | – | · | – | 8.9µM | ? | ·
Cc1ccc(Cl)cc1N1CCN(c2ncnc3onc(-c4ccc(F)cc4)c23)CC1 | – | – | ? | – | – | ·
O=C(NCc1ccc(F)cc1)c1cc2c(cc1Cl)N1CCCCCC1=NS2(=O)=O | – | – | – | · | · | –
CCn1nc(C)cc1Nc1ccccc1 | – | – | – | · | · | –
c1cnc2ccc(C(c3nnnn3C3CCCCC3)N3CCCCC3)cc2c1 (stereo not drawn) | ? | – | – | – | – | –
CC(=O)NCC(=O)N1CCCC(C(=O)c2ccc(-c3ccccc3)c(F)c2)C1 (stereo not drawn) | – | – | – | – | – | –
Cc1nc(NS(=O)(=O)c2ccccc2)sc1NC(=O)Nc1ccccc1 | – | · | – | – | – | –
COc1cccc(CNC(=O)Cn2ccc3cc(S(=O)(=O)N4CCCCCC4)ccc32)c1 | – | – | – | · | · | 13µM
Cc1onc(-c2c(F)cccc2Cl)c1C(O)c1ccc(F)cc1 (stereo not drawn) | – | – | – | – | – | –
Cc1ccc(C)c2[nH]c(=O)c(CN(CCN3CCCC3)C(=O)Nc3cccc(Cl)c3)cc12 | – | ? | – | – | –[1.46 µM] | 11µM
Cc1ccc(-n2nc3c([n+]2[O-])CCc2c-3no[n+]2[O-])cc1 | -77.8 | – | – | · | · | –
CCN(C(=O)CSc1nc(N)cc(=O)[nH]1)c1c(N)n(Cc2ccccc2)c(=O)[nH]c1=O | – | – | – | – | – | –
CCOC(=O)CN(C(=O)c1snc(C(N)=O)c1N)C(C(=O)NCCC(C)C)c1ccc(F)cc1 (stereo not drawn) | – | – | – | · | · | –
CC1CN(C(=O)CCc2ccccc2)C(C)CN1C(=O)CCc1ccccc1 (stereo not drawn) | – | – | – | – | · | –
COc1ccc(/C=C/C(O)=C2/C(=O)N(C)C3(C)CC2c2ccccc2O3)cc1 (stereo not drawn) | -84.9 | – | 14.1µM | · | · | –
COc1ccc(C(=O)/C=C/c2cn(CC(O)CN3CCN(C)CC3)c3ccccc23)cc1OC (stereo not drawn) | -78.2 | – | – | ? | ? | –
O=C(/C=C/c1cccc(O)c1)c1cccnc1 | – | ? | ? | – | – | –
SMILES | HCMV inh | Sm TGR block | FMDV inh | Vaccinia Venus | Vaccinia mCherry | HCV inhibitor
COc1ccc(OC)c(Nc2cc(C)nc3ccccc23)c1 | – | – | ? | · | · | ?
Cc1cc(-c2ccc(/C=N/n3cnnc3)o2)c(C)c([N+](=O)[O-])c1 | – | ? | – | – | – | –
CCOC(=O)C1(CCOc2ccccc2)CCN(Cc2cc(OC)c(O)c(OC)c2)CC1 | – | 40µM | ? | · | · | –
CCOC(=O)C1(CCOc2ccccc2)CCN(Cc2ccc(OC)c(COC)c2)CC1 | – | – | ? | – | – | 11µM
COc1ccc(C(=O)N2CCN(c3ccc(NC(=O)c4cccnc4)cc3)CC2)cc1 | – | – | – | – | – | –
O=C(NCc1ccc(Cl)cc1)c1ccc(CS(=O)Cc2cccc(Cl)c2)o1 (stereo not drawn) | – | – | – | · | · | –
COc1ccc2nc(NC(=O)C3CCN(S(=O)(=O)c4cccnc4)CC3)sc2c1 | – | – | ? | ? | ? | ?
COc1cccc(CNS(=O)(=O)c2ccc(S(=O)(=O)N3CCCC3)cc2)c1 | – | 45µM | – | – | – | –
CCOC(=O)c1sc2cccc(F)c2c1S(=O)(=O)Nc1ccccc1F | – | – | – | – | – | ·
CC[C@]12c3[nH]c4ccccc4c3CCN1C(=O)C(CC(=O)NCC13CC4CC(CC(C4)C1)C3)C[C@@H]2C(=O)N1CCN(C(=O)c2ccco2)CC1 (stereo partly drawn) | – | · | ? | ? | – | 11µM
O=C(CSc1nc2c(c(C(F)(F)F)n1)CCc1ccccc1-2)NCc1ccccc1 | – | – | – | – | – | –
Cc1cccc(Cc2c(C)nc3nc(SCC(=O)NCc4ccco4)nn3c2C)c1 | – | 35.5µM | – | · | · | ?
Cc1ccc(NC(=O)CN2C(=O)NC3(CCCCCCC3)C2=O)cc1C | – | – | – | – | – | –
CCc1ccc(OC)c(S(=O)(=O)Nc2ccc(Cc3ccncc3)cc2)c1 | -75.0 | – | – | – | ? | 8.91µM
COc1ccc(N(C(=O)c2cnccn2)C(C(=O)NCc2ccccc2)c2ccc(O)cc2)cc1 (stereo not drawn) | – | 28.2µM | – | – | – | –
CC1CCCCC1N(C)C1CCN(C(=O)CNC(=O)/C=C/c2cccc(Cl)c2)CC1 (stereo not drawn) | -100.0 | 35.5µM | – | · | · | ?
FC(F)(F)c1ccc(N2CCN(c3cc(-c4ccccc4)nc4ncnn34)CC2)nc1 | -97.8 | – | · | – | – | 8.91µM
Cc1ccc(-c2cc(C(=O)NCCCN3CCOCC3)no2)cc1 | -67 | – | ? | – | ? | –
Cc1ccc(CSc2nnc(SCC(=O)N/N=C/c3ccc(C(=O)O)cc3)s2)cc1 | -66 | – | – | – | ? | –
CC(C)(C)C(=O)Nc1ccc(NC(=O)C(C)(C)C)cc1 | -84 | – | – | – | – | –
Cc1cccn2c(=O)c3cc(C(=O)NCCN4CCOCC4)c(=N)n(CCCN4CCOCC4)c3nc12 | – | – | – | – | – | ?
CC(=O)Nc1ccc(N(C(=O)c2cnccn2)C(C(=O)NC2CCCCC2)c2ccc(O)cc2)cc1 (stereo not drawn) | – | 15.8µM | · | – | – | –
CCOC(=O)c1ccc(N2C(=O)c3n[nH]c(-c4ccco4)c3C2c2cccc([N+](=O)[O-])c2)cc1 (stereo not drawn) | – | – | 35.5µM | ? | ? | 11.2µM
Cc1cccc(OCc2n(CC(=O)OC3CC(C)CCC3C(C)C)c3ccccc3[n+]2C)c1 (stereo not drawn) | · | – | ? | – | ? | –
COc1cc(NC(=O)c2cc(C)nc3c2c(C)nn3-c2ccccc2Cl)cc(OC)c1 | -65.8 | – | ? | – | – | ·
CCCC(=O)Nc1ccc(C(=O)NN2C(=O)c3ccccc3C2=O)cc1 | ? | – | – | – | – | –
CCCCNC(=O)c1ccccc1Cl | -107.0 | – | – | · | · | –
CCC(C(=O)NC1CCCC1)N(C(=O)Cn1nnc(-c2ccc(C)o2)n1)C(C)(C)C (stereo not drawn) | – | – | – | · | · | –
Cc1ccc2[nH]c3c(N4CCN(Cc5ccc6c(c5)OCO6)CC4)ncnc3c2c1 | ? | – | · | · | · | ·
CC(C)C(=O)Nc1nnc(NC(=S)Nc2ccccc2)s1 | – | 25.1µM | – | – | – | –
